PubChem BioAssay
Results with a measured potency or affinity are listed apart. Inconclusive results are not listed. Activity calls are given as the source filed them. Unless noted, how the calls were made is not given here.

Columns and labels:
[1] = RMG-1 ovarian cancer cell viability loss – cherry-pick, dose response (AID 687029;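 active means signal drop whose fitted half-maximal concentration is at most twice the top valid dose, in every test run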;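 further: cells exposed to compound for 96 hours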); settings: RMG-1 viability, CellTiterGlo ATP luminescence, 96 h; series mostly up to 35 µM
[2] = IOSE-T80 viability loss, PAX8-independent line – cell-based, cherry-pick, selectivity assay for PAX8 inhibitor project, dose response (AID 687032;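 active means fitted half-maximal concentration for viability loss no higher than twice the top valid dose, in every repeat run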;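 further: cells exposed to compound for 96 h before reading; 0% = neutral control wells and -100% = 2 µM mitoxantrone kill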); settings: CellTiterGlo ATP luminescence, 96 h; series mostly up to 35 µM
[3] = CMV-driven luciferase expression suppression in HEK293 – cell-based, luminescence, dry powder, counter-screen for Pax8 inhibitor project, dose response (AID 743020;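 active means signal-lowering compounds whose fitted half-maximal concentration is at or below twice the top tested dose in every run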;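 further: HEK293 cells stably expressing the CMV luciferase reporter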); settings: HEK293 CMV-luciferase reporter, SteadyGlo luminescence, 24 h; series mostly up to 35 µM
[4] = IGROV1 cell killing – plate reader, dry powder samples, PAX8 inhibitor project, dose response (AID 743043); settings: IGROV1 ovarian cancer cell cytotoxicity; series mostly up to 35 µM;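 further: more negative means fewer viable cells or more cytotoxicity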
[5] = toxicity toward immortalized ovarian surface epithelium – cell-based, plate reader, dry powder samples, cytotoxicity control for PAX8 inhibitor project, dose response (AID 743045); settings: IOSE-T80 ovarian epithelial cells; series mostly up to 35 µM;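 further: 0% = neutral control median and -100% = positive control median; more negative values mean more cell killing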
[6] = A2780 cell killing – plate reader, dry powder samples, cytotoxicity control, dose response (AID 743046); settings: A2780 ovarian cancer cytotoxicity; series mostly up to 35 µM;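 further: 0% = neutral control wells and -100% = cytotoxic reference compound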
[7] = OVCAR8 cell viability loss – plate reader, dry powder samples, PAX8 project, dose response (AID 743197); settings: series mostly up to 35 µM
[8] = OVCAR-3 cell viability loss – plate reader, dry powder samples, PAX8 inhibitor project, dose response (AID 743044); settings: NIH:OVCAR-3 ovarian cancer cell viability; max activity: at 35 µM, stronger effect = lower value unless noted; series mostly up to 50 µM
[9] = general cell-killing toxicity readout – plate reader, dry powder samples, cytotoxicity control for PAX8 inhibitor project, dose response (AID 743021); settings: cell line, non-specific cytotoxicity counter-screen; series mostly up to 35 µM
[10] = toxicity toward HepG2 liver cells – cell-based, plate reader, cherry-pick, antagonist series, cytotoxicity control, dose response (AID 743416); settings: series mostly up to 26 µM;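 further: 0% = neutral control wells and -100% = positive control wells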

C[C@H](CO)N1C[C@H](C)[C@H](CN(C)S(=O)(=O)c2ccc(Cl)cc2)Oc2c(NC(=O)Nc3ccc(F)cc3)cccc2C1=O
inactive: outcome [1] | outcome [2] | outcome [3] | outcome [4] | outcome [5] | outcome [6]

CN(C)CC(=O)N1CCCCN2[C@H](CO)[C@H](c3ccc(/C=C/c4ccccc4)cc3)[C@H]2C1
inactive: outcome [1] | outcome [2] | outcome [3] | outcome [4] | outcome [5] | outcome [6]

C[C@H](CO)N1C[C@H](C)[C@H](CN(C)C(=O)[C@H](Cc2ccccc2)N(C)C)OCc2ccccc2-c2c(n(C)c3ccccc23)C1=O
inactive: outcome [1] | outcome [2] | outcome [3] | outcome [4] | outcome [5] | outcome [7]

Cc1ccc(S(=O)(=O)N(C)C[C@H]2Oc3ccc(NS(=O)(=O)c4ccc(F)cc4)cc3CC(=O)N([C@H](C)CO)C[C@H]2C)cc1
inactive: outcome [1] | outcome [2] | outcome [3] | outcome [4] | max activity [8] 12.5% [at 2.1 µM, stronger effect = lower value] | outcome [5] | outcome [6] | outcome [7]

COc1ccc(-c2csc3ncnc(Sc4nnnn4C)c23)cc1
inactive: outcome [1] | outcome [2] | outcome [3] | outcome [9] | outcome [10]

N#C[C@H]1[C@@H](c2ccc(C#Cc3ccccc3F)cc2)[C@@H](CO)N1C(=O)C1CCCCC1
inactive: outcome [1] | outcome [2] | outcome [3] | outcome [4] | outcome [5] | outcome [7]

COc1ccccc1C#Cc1ccc2c(c1)O[C@H](CN(C)Cc1ccncc1)[C@@H](C)CN([C@@H](C)CO)S2(=O)=O
inactive: outcome [1] | outcome [2] | outcome [3] | outcome [4] | outcome [5] | outcome [6] | outcome [7]

CCCC#Cc1ccc([C@@H]2[C@H](C#N)N(S(=O)(=O)c3cccc(F)c3)[C@H]2CO)cc1
inactive: outcome [1] | outcome [2] | outcome [3] | outcome [4] | outcome [5] | outcome [7]

COc1cccc(C#Cc2ccc([C@H]3[C@@H](CO)N(C(=O)C4CCCC4)[C@H]3C#N)cc2)c1
inactive: outcome [1] | outcome [2] | outcome [3] | outcome [9] | outcome [6] | outcome [7]

C[C@@H]1CCCCO[C@@H](CN(C)C(=O)c2ccccc2)[C@@H](C)CN([C@@H](C)CO)C(=O)c2cc(NC(=O)Nc3ccc(C(F)(F)F)cc3)ccc2O1
inactive: outcome [1] | outcome [2] | outcome [3] | outcome [4] | outcome [5] | outcome [6]

C[C@@H]1CN([C@H](C)CO)C(=O)c2cc(NC(=O)Nc3ccc(C(F)(F)F)cc3)ccc2O[C@@H](C)CCCCO[C@@H]1CN(C)C(=O)NC1CCCCC1
inactive: outcome [1] | outcome [2] | outcome [3] | outcome [4] | outcome [5] | outcome [6] | outcome [7]

C[C@H](CO)N1C[C@H](C)[C@@H](CN(C)C(=O)Cc2ccccc2)OCCCC[C@H](C)Oc2ccc(NC(=O)Nc3ccc(C(F)(F)F)cc3)cc2C1=O
inactive: outcome [1] | outcome [2] | outcome [3] | outcome [4] | max activity [8] 1.93% [at 8 µM, stronger effect = lower value] | outcome [5] | outcome [6]

COc1ccc(NC(=O)Nc2ccc3c(c2)C(=O)N([C@@H](C)CO)C[C@@H](C)[C@H](CN(C)Cc2ccc(C(F)(F)F)cc2)O3)cc1
inactive: outcome [1] | outcome [2] | outcome [3] | outcome [4] | max activity [8] 30.5% [at 30 µM, stronger effect = lower value] | outcome [5] | outcome [6] | outcome [7]

C[C@@H]1CN([C@H](C)CO)C(=O)c2cc(NC(=O)Nc3ccc(C(F)(F)F)cc3)ccc2O[C@@H](C)CCCCO[C@@H]1CN(C)Cc1ccncc1
inactive: outcome [1] | outcome [2] | outcome [3] | outcome [9] | outcome [7]

CCCC#Cc1ccc([C@@H]2[C@@H](C#N)N(S(=O)(=O)c3cccc(F)c3)[C@H]2CO)cc1
inactive: outcome [1] | outcome [2] | outcome [3] | outcome [4] | max activity [8] -20.5% [at 0.5 µM, stronger effect = lower value] | outcome [5] | outcome [6]

N#C[C@@H]1[C@H](c2ccc(-c3ccccc3F)cc2)[C@@H](CO)N1C(=O)Cc1ccccc1
inactive: outcome [1] | outcome [2] | outcome [3] | outcome [9] | outcome [6] | outcome [7]

C[C@H](CO)N1C[C@H](C)[C@@H](CN(C)Cc2ccc(C(F)(F)F)cc2)Oc2ccc(NS(=O)(=O)c3ccccc3)cc2CC1=O
inactive: outcome [1] | outcome [2] | outcome [3] | outcome [4] | outcome [5]

C[C@H](CO)N1C[C@H](C)[C@H](CN(C)Cc2ccccc2)OCCCC[C@H](C)Oc2ccc(NC(=O)Nc3ccc(C(F)(F)F)cc3)cc2C1=O
inactive: outcome [1] | outcome [2] | outcome [3] | outcome [9] | outcome [7]

O=C(C[C@@H]1CC[C@H]2[C@@H](COC[C@@H](O)CN2Cc2cccc(F)c2)O1)NCC1CCCCC1
inactive: outcome [1] | outcome [2] | outcome [3] | outcome [4] | max activity [8] 45.7% [at 8 µM, stronger effect = lower value] | outcome [5] | outcome [6] | outcome [7]

C[C@H](CO)N1C[C@H](C)[C@@H](CN(C)Cc2ccc(-c3ccccc3)cc2)Oc2ccc(NC(=O)C3CC3)cc2CC1=O
inactive: outcome [1] | outcome [2] | outcome [3] | outcome [4] | max activity [8] 42.3% [at 2.1 µM, stronger effect = lower value] | outcome [5] | outcome [6] | outcome [7]

COc1ccc(S(=O)(=O)N(C)C[C@H]2Oc3c(NC(=O)Nc4ccc(C(F)(F)F)cc4)cccc3C(=O)N([C@@H](C)CO)C[C@H]2C)cc1
inactive: outcome [1] | outcome [2] | outcome [3] | outcome [4] | outcome [5] | outcome [6] | outcome [7]

COc1ccccc1C#Cc1ccc2c(c1)O[C@@H](CN(C)Cc1cccnc1)[C@H](C)CN([C@H](C)CO)S2(=O)=O
inactive: outcome [1] | outcome [2] | outcome [3] | outcome [4] | max activity [8] 17.1% | outcome [5] | outcome [6]

CCCC#Cc1ccc([C@H]2[C@@H](CO)N(C(=O)C3CCCCC3)[C@H]2C#N)cc1
inactive: outcome [1] | outcome [2] | outcome [3] | outcome [4] | outcome [5] | outcome [6] | outcome [7]

Cc1ccc(S(=O)(=O)Nc2ccc3c(c2)C(=O)N([C@@H](C)CO)C[C@@H](C)[C@H](CN(C)Cc2ccc(C(F)(F)F)cc2)OCCCC[C@@H](C)O3)cc1
inactive: outcome [1] | outcome [2] | outcome [3] | outcome [5] | outcome [6]

O=C1CN(S(=O)(=O)Cc2ccccc2)C[C@@H]2[C@@H](c3ccc(C#Cc4ccc(F)cc4)cc3)[C@@H](CO)N12
inactive: outcome [1] | outcome [2] | outcome [3] | max activity [8] -59.7% [at 16 µM, stronger effect = lower value] | outcome [5] | outcome [6]

O=C(Nc1cccc(F)c1)N1CCCCN2[C@H](CO)[C@@H](c3ccc(-c4ccccc4F)cc3)[C@H]2C1
inactive: outcome [1] | outcome [2] | outcome [3] | outcome [5] | outcome [6] | outcome [7]

COc1ccc(NC(=O)N2CC(=O)N3[C@H](C2)[C@H](c2ccc(/C=C/c4ccccc4)cc2)[C@@H]3CO)cc1
inactive: outcome [1] | outcome [2] | outcome [3] | outcome [5] | outcome [7]

CCCNC(=O)N(C)C[C@H]1N[C@@H](CO)[C@@H]1c1ccc(C2=CCCCC2)cc1
inactive: outcome [1] | outcome [2] | outcome [3] | outcome [6]

COc1ccc(NC(=O)N2C[C@@H]3N[C@H](C2)[C@@H]3c2ccc(-c3ccc(OC)cc3)cc2)cc1
inactive: outcome [1] | outcome [2] | outcome [3] | outcome [6]

COc1ccccc1-c1ccc([C@@H]2[C@@H]3CN(S(=O)(=O)c4ccc(-c5ccccc5)cc4)C[C@H]2N3)cc1
inactive: outcome [1] | outcome [2] | outcome [3] | outcome [5] | outcome [6]

COc1ccc(-c2ccc(C3[C@@H]4CN(Cc5cc(OC)cc(OC)c5)C[C@H]3N4)cc2)cc1 (stereo not given in full)
inactive: outcome [1] | outcome [2] | outcome [3] | max activity [8] -15.8% [at 16 µM, stronger effect = lower value] | activity change, negative = cytotoxicity [5] 6.64% [at 8 µM] | outcome [6]

O=C(Nc1ccc(F)cc1)N1C[C@@H]2N[C@H](C1)C2c1ccc(-c2ccccc2F)cc1 (stereo not given in full)
inactive: outcome [1] | outcome [2] | outcome [3] | outcome [5] | outcome [6]

C[C@@H]1CN([C@H](C)CO)C(=O)c2cc(NC(=O)Nc3ccc(C(F)(F)F)cc3)ccc2O[C@@H](C)CCCCO[C@H]1CN(C)Cc1ccc2c(c1)OCO2
inactive: outcome [1] | outcome [2] | outcome [3] | max activity [8] -34.3% | outcome [5] | outcome [6]

C[C@H](CO)N1C[C@H](C)[C@@H](CN(C)S(=O)(=O)c2cccs2)OCCCC[C@H](C)Oc2ccc(NS(=O)(=O)c3ccc(Cl)cc3)cc2C1=O
inactive: outcome [1] | outcome [2] | outcome [3] | outcome [5] | outcome [6]

O=C(C[C@H]1CC[C@H]2[C@@H](COC[C@@H](O)CN2S(=O)(=O)c2cccc(Cl)c2)O1)Nc1ccc(-c2ccccc2)cc1
inactive: outcome [1] | outcome [2] | outcome [3] | outcome [5] | outcome [6]

N#C[C@H]1[C@@H](c2ccc(C#Cc3ccc(F)cc3)cc2)[C@H](CO)N1C(=O)C1CCCC1
inactive: outcome [1] | outcome [2] | outcome [3] | outcome [5]

COc1ccccc1NC(=O)N1CCCCN2[C@H](CO)[C@H](c3ccc(-c4cccc(C)c4)cc3)[C@H]2C1
inactive: outcome [1] | outcome [2] | outcome [3] | outcome [5] | outcome [6] | outcome [7]

C[C@@H]1CN([C@H](C)CO)C(=O)c2cc(NC(=O)Nc3ccc(C(F)(F)F)cc3)ccc2O[C@@H](C)CCCCO[C@@H]1CN(C)Cc1ccccc1
inactive: outcome [1] | outcome [2] | outcome [3] | outcome [5]
